Results: PubChem BioAssay
Values without a mark were called inactive. Calls of active or inactive are those of the source.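 Rule for the calls: active = mean inhibition above 46.5%, the solvent-only control mean plus 3 SD; inactive = the rest.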

Each compound was assayed against Nuclear receptor coactivator 2 (Homo sapiens) (UniProt Q15596) (assay: SRC2 coactivator transcriptional activity inhibitors, confirmation, cell-based, luminescence, HEK293, triplicate (AID 652008;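 note: 0% = DMSO-treated cells and 100% = Gossypol at 36 µM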)). Conditions: HEK293 GAL4-SRC2 luciferase reporter, at 8.9 µM, stronger effect = higher value.
Chain of Nuclear receptor coactivator 2 (Homo sapiens) (Q15596 whole entry, looked up, the tested form may be a part): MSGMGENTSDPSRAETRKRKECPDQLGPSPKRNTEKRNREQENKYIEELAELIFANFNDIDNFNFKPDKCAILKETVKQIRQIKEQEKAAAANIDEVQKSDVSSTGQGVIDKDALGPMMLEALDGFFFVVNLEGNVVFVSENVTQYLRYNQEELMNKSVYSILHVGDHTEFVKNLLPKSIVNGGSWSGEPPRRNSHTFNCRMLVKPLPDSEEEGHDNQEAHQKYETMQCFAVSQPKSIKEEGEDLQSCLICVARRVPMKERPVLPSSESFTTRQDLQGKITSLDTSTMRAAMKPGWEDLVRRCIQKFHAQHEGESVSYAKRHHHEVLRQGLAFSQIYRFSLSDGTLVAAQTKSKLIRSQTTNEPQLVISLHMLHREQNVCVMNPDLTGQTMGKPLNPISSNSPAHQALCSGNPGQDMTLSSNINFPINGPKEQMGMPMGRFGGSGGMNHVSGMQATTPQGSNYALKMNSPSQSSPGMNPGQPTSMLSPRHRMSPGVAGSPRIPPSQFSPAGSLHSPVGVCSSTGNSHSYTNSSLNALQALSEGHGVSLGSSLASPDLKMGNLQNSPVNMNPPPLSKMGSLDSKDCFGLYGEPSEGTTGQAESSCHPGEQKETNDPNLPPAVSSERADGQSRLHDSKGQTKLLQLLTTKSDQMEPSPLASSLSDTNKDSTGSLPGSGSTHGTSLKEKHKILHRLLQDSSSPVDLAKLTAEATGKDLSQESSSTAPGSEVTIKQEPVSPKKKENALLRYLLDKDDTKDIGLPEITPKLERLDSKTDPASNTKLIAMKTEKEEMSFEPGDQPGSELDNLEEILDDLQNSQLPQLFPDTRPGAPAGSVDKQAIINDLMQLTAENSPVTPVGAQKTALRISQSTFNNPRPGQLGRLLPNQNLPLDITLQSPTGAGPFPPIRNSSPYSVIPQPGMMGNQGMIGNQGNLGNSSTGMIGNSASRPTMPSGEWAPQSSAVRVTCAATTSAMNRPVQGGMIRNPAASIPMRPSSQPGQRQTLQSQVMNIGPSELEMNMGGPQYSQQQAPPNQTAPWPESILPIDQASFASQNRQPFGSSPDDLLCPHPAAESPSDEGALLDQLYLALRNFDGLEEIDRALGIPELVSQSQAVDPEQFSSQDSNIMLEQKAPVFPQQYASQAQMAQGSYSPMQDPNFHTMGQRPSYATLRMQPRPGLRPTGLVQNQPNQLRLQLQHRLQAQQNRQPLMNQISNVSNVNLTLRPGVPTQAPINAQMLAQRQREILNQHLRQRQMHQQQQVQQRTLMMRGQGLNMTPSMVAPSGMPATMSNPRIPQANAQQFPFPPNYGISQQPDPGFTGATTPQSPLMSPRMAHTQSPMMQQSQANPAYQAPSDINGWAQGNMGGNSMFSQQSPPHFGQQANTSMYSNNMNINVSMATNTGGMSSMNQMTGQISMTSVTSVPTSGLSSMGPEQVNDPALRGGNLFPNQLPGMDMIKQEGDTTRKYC

Structure (SMILES) | inhibition
CN(C)c1ccc(NC(=S)c2ccccn2)cc1 | 59.6% (active)
O=C(O)c1cccc(CSc2nnc(COc3ccccc3)o2)c1 | 34.5%
COc1ccc(-c2cc(C(=O)O)c(C)o2)cc1OC | -11.1%
Cc1ccc(S(=O)(=O)N2[C@@H](c3ccc4c(c3)OCO4)C(C(=O)O)=C[C@H]2C(C)(C)C)cc1 | 1.95%
CCn1nc(NC(=O)C(C)C)c2cc3cccc(C)c3nc21 | 15.9%
CC(C)(C)c1ccc(-c2n[nH]c(=S)n2C2CCCC2)cc1 | 3.48%
Oc1cc2ccccc2cc1-c1nnc2n1-c1ccccc1SC2 | 3.52%
COCCN(C(=O)CC1C(=O)NCCN1Cc1ccc(-c2ccccc2)cc1)C(C)C (stereo not given) | -6.54%
CCC(=O)Nc1ccc(NC(=O)c2oc3ccccc3c2C)cc1 | 38.1%
COc1ccc(CCNc2ncnc3cc(OC)c(OC)cc23)cc1OC | 16.4%
CCC(NC(=O)CCc1c(C)c2cc3c4c(oc3cc2oc1=O)CCCC4)C(=O)O (stereo not given) | 70.3% (active)
C[C@@H]1C[C@H]2O[C@@H]2/C=C\C=C\C(=O)Cc2cc(O)cc(O)c2C(=O)O1 | 15.2%
N#CCCN(C(=O)COC(=O)C1CCN(S(=O)(=O)c2ccccc2C(F)(F)F)CC1)c1ccccc1 | 11.1%
O=C(C1=NN[C@@H]2C(=O)N(c3cccc(C(F)(F)F)c3)C(=O)[C@H]12)c1ccc2ccccc2n1 | 6.3%
[2H]C(CCOS(N)(=O)=O)c1ccc(C(C)(C)C)cc1 (stereo not given) | 41.4%
CC1CCCCC12NC(=O)N(CC(=O)Nc1ccc(OC(F)F)cc1)C2=O (stereo not given) | -11.2%
Cn1nnnc1Sc1ncnc2scc(-c3ccc(C(F)(F)F)cc3)c12 | 44.4%
COc1ccc(CN=C(Nc2ccccc2)SC2CC(=O)NC2=O)cc1 (stereo not given) | -13.2%
Cc1ccc(CS(=O)(=O)c2ncc(Cl)c(C(=O)Nc3ccc(OC(F)F)cc3)n2)cc1 | 28.9%
COc1cc2[nH]c3c(=O)n4c(nc3c2cc1OC)SCCC4 | 13.4%

Structure (SMILES) | inhibition
O=C(CN1C(=O)NC2(CCCCCC2)C1=O)Nc1ccc(Br)cc1Br | 2.3%
CCC(C)Nc1nc(C)nc2c1oc1ccccc12 (stereo not given) | 3.55%
Cc1ccc(C)c(N2CCN(C(=O)c3ccc4c(c3)c(C)c(C)n4C)CC2)c1 | 3.19%
O=C(CCl)N1c2ccccc2CCc2ccccc21 | 31.7%
CC1=CC(C)(C)N(S(=O)(=O)c2ccc(C)cc2)c2ccc(C)cc21 | -5.7%
O=C(Nc1nc2cc3c(cc2s1)OCCO3)c1ccco1 | 56.3% (active)
Cn1cc(S(=O)(=O)Nc2ccc3c(c2)OCCO3)cn1 | 32.5%
O=C(NC1CCCC1)C(c1ccccc1)n1c(CSCCOc2ccccc2)nc2ccccc21 (stereo not given) | 80.3% (active)
CC(C)(C)c1nn(-c2ccccc2)c2[nH]c(=O)c(CNc3ccc4c(c3)OCCO4)cc12 | 3.22%
Cc1cc(C(=O)CN2C(=O)c3ccccc3S2(=O)=O)c(C)n1-c1ccccc1 | 55.4% (active)
CC(C)(C)c1ccccc1NC(=O)CN1C(=O)NC2(CCCC2)C1=O | -9.65%
Nc1ccc(Oc2ccc3c(c2)C(=O)N(CC2CCCO2)C3=O)cc1 (stereo not given) | 52.8% (active)
CN(Cc1ccccc1)C(=O)c1ccc(NC(=O)C2CCN(C(=O)OC(C)(C)C)CC2)cc1 | 60.4% (active)
CN(C)c1ccc(CCc2ccc(N)cc2)cc1 | 57.2% (active)
Nc1ccc(-c2cc3ccccc3c(=O)o2)cc1 | 79.1% (active)
Cc1nc([N+](=O)[O-])c(Sc2nc3ccc([N+](=O)[O-])cc3[nH]2)n1Cc1ccccc1 | 46.7% (active)
Cn1c(=O)c2c(ncn2CCOc2cccc(Br)c2)n(C)c1=O | 2.64%
CC(C)(C)c1ccc(SCCc2ccncc2)cc1 | -4.99%
N#CC1CCCc2c1[nH]c1ccc([N+](=O)[O-])cc21 (stereo not given) | -16.7%
C=CCn1nc(C(=O)N2CCOCC2)cc1-c1sc(NC(=O)c2ccccc2)nc1C | 24.6%
